Screens (PubChem)
Most compounds without a hit are left out; they make up all but 2.2% or so of the library.
VLA-4 inh = inhibition in a human VLA-4 binding assay; inhibition, % (about 7 µM as worked out from the volumes in the protocol); hit rate 0.2% among 330,000; VLA-4 expressing cells, ligand binding flow cytometry; in the data active means inhibition above about 50%
Target sequence (P13612 whole entry, looked up): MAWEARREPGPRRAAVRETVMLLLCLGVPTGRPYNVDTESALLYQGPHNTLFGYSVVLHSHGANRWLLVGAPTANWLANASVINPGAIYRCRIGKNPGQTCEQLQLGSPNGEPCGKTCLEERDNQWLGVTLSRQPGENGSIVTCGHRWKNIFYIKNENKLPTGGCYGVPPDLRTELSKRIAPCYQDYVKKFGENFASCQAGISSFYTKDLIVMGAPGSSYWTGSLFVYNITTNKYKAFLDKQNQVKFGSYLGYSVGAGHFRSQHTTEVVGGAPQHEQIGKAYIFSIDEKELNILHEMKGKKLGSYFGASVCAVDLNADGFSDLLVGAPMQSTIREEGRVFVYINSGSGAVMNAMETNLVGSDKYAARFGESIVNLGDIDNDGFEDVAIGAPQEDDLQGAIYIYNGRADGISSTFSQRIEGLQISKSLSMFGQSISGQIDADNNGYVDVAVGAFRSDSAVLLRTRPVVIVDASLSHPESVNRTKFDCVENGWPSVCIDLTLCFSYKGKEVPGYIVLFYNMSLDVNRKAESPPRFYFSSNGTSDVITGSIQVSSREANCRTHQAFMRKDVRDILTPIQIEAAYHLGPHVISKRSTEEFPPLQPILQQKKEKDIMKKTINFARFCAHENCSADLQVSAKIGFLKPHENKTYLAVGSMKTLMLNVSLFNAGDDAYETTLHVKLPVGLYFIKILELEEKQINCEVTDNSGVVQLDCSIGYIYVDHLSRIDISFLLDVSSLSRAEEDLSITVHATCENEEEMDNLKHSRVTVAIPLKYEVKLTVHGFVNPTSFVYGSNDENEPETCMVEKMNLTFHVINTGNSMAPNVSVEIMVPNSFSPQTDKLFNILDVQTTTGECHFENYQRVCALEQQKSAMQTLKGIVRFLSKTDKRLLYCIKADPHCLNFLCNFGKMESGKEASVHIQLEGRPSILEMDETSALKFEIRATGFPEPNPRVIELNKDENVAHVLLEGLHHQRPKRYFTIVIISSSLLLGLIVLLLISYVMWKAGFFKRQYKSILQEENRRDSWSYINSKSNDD
MEKK2wt PB1 HTS = raises or lowers MEK5 binding to wildtype human MEKK2 PB1 domain. Q9Y2U5. bead flow cytometry, Alexa488-MEK5 binding to MEKK2 WT; actives lie on both sides. binding response (% of control), % at 10 µM. hit rate 1.1% among 290,000. AID 1531; in the data active means binding response below about 67% or above about 130%
MEKK2 mut-MEK5 = signal of MEK5 binding to mutant human MEKK2 PB1 domain | bead flow cytometry, Alexa488-MEK5 binding to MEKK2 mutant | percent response, % at 10 µM | hit rate 0.35% among 290,000 | AID 1530; in the data active means percent response above about 24%, passing the limit was not always enough
MEKK3 PB1 HTS = modulators (inhibitors or enhancers) of MEK5 binding to human MEKK3 PB1 domain; binding response (% of control), % at 10 µM; hit rate 1.4% among 290,000; AID 1529; bead-based flow cytometry, Alexa488-MEK5 binding to MEKK3; actives lie on both sides; 0 = blocked by unlabeled MEK5, 100 = vehicle; Q99759;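 active means binding response more than 3 SD above or below the average of its plate-row segment, actives on both sides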;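 further: Alexa488 bead fluorescence after subtracting the streptavidin-only scavenger bead signal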
MEKK2wt confirm = raises or lowers MEK5 binding to wildtype human MEKK2, retest. shares compounds with MEKK3 PB1 HTS. bead flow cytometry, Alexa488-MEK5 binding to MEKK2 WT; actives lie on both sides. binding response (% of control), % at 10 µM. hit rate 2.4% among 5,900; in the data active means binding response below about 16% or above about 210%; inactive means in between
MEKK2mut confirm = signal of MEK5 binding to mutant human MEKK2, retest; shares compounds with MEKK3 PB1 HTS; bead flow cytometry, Alexa488-MEK5 binding to MEKK2 mutant; percent response, % at 10 µM; hit rate 2% among 5,900; AID 1893; in the data active means percent response mostly above about 71%, no sharp cut-off; inactive means mostly below about 38%;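 further: higher means compound restores mutant binding toward wildtype level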
MEKK3-MEK5 inh = MEKK3-MEK5 PB1 inhibition, single concentration confirmation. shares compounds with MEKK3 PB1 HTS. bead flow cytometry, Alexa488-MEK5 binding to MEKK3; hits give low values. binding response (% of control), % at 10 µM. hit rate 1.8% among 5,900;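 active means binding response below 72% of control, or above a set upper limit, though filed actives all read lower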;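 further: 100% = DMSO only wells and 0% = binding blocked by excess unlabeled MEK5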
Active calls of the source: *; i = inactive; / = no result shown; ! = not active in a repeat; [ ] = dose if it differs, or a comment.

SMILES | VLA-4 inh | MEKK2wt PB1 HTS | MEKK2 mut-MEK5 | MEKK3 PB1 HTS | MEKK2wt confirm | MEKK2mut confirm | MEKK3-MEK5 inh
C#CCOCCOCCOCCNc1nc(N2CCN(C(=O)[C@H]([C@@H](C)CC)n3cc([C@@H](N)CC(C)C)nn3)CC2)nc(N2CCN(C(=O)[C@H](CCCCN)n3cc([C@@H](N)C(C)CC)nn3)CC2)n1 (some centres undefined) | 0.4 | 146.0* | 33.0 | 105.0 | 141.0 | 23.0 | 108.0
c1ccc(N2CCCCC2)c(Nc2nc3ccccc3n3cnnc23)c1 | -0.2 | 99.0 | 4.0 | 106.0 | / | / | /
CCN1c2ccccc2-c2nc3ccccc3n2C1c1cccs1 (centres undefined) | 17.5 | 0.0*[inhibitor] | -5.0 | 0.0*[inhibitor] | 104.0 | 0.0 | 105.0
CC(C)N(Cc1ccccc1)C(=S)Nc1ccccc1F | -5.6 | 82.0 | -25.0 | 81.0 | / | / | /
CCOC(=O)CCCCC(=O)c1[nH]c(=O)[nH]c1CSc1nnc2c3ccccc3n(C(C)C)c2n1 | 16.4 | 108.0 | 0.0 | 131.0* | / | / | /
CCc1nnc(NC(=O)CC23CC4CC(CC(Br)(C4)C2)C3)s1 | -6.7 | 102.0 | 4.0 | 103.0 | / | / | /
CC(NC(=O)C(=O)N/N=C/c1ccccc1)c1ccccc1 (centres undefined) | 24.9 | 707.0* | 564.0* | 121.0 | 103.0 | 6.0 | 102.0
Cc1ccc(/C=N/n2c(-c3ccc(Cl)cc3)n[nH]c2=S)o1 | -3.4 | 99.0 | 0.0 | 106.0 | / | / | /
CCCC(=O)Nc1nc2nc(-c3ccccc3)cc(-c3ccccc3)n2n1 | -10.5 | 0.0*[inhibitor] | -17.0 | 0.0*[inhibitor] | 103.0 | 9.0 | 106.0
O=C(CCCN1C(=O)C(c2ccccc2)Oc2cccnc21)NCCc1ccc(Cl)cc1 (centres undefined) | -0.4 | 98.0 | -4.0 | 100.0 | / | / | /
Cc1ccc2nc(N(CCCN(C)C)C(=O)c3ccc(Br)s3)sc2c1 | 2.6 | 169.0* | 35.0 | 102.0 | 166.0 | 29.0 | 108.0
O=C(COc1ccccc1Cc1ccccc1)NCCCN1CCOCC1 | -0.7 | 103.0 | 0.0 | 103.0 | / | / | /
CCN(CC)CCCN(C(=O)c1ccccc1F)c1nc(-c2ccc(OC)cc2)cs1 | -2.2 | 156.0* | 21.0 | 104.0 | 150.0 | 27.0 | 107.0
CC(C)(C)c1ccccc1NC(=S)NC1CCCCC1 | 6.5 | 86.0 | -6.0 | 91.0 | / | / | /
CSc1ccc(CNCCCSc2ncccn2)cc1 | 4.9 | 147.0* | 25.0* | 111.0 | 114.0 | 4.0 | 105.0
CC1=CC(=O)c2ccccc2C1=O | 0.7 | 103.0 | -2.0 | 82.0 | / | / | /
CCn1c(SCC(=O)c2ccccc2)nc2sc3c(c2c1=O)CCN(C)C3 | -5.2 | 124.0 | 29.0 | 130.0* | 104.0 | 0.0 | 104.0
COc1ccccc1OCCNc1cc(N2CCCCC2)ccc1[N+](=O)[O-] | 2.8 | 104.0 | -2.0 | 106.0 | / | / | /
O=C(CN1C(=O)c2ccccc2S1(=O)=O)NCCc1ccc(F)cc1 | -1.8 | / | / | / | / | / | /
CNc1ccc(OC(F)F)cc1C(=O)c1ccccc1 | 5.3 | -2.0*[inhibitor] | -31.0 | 1.0*[inhibitor] | 104.0 | 0.0 | 102.0
Cc1ccc(C(=O)CSc2ncnc3sc4c(c23)CCCC4)cc1 | 10.2 | -7.0*[inhibitor] | -22.0 | 0.0*[inhibitor] | 99.0 | -3.0 | 99.0
Clc1cccc(CNCCCSc2ncccn2)c1 | 11.0 | 139.0* | 27.0* | 114.0 | 126.0 | 19.0 | 111.0
O=C(NC(Nc1ccc(F)cc1)(C(F)(F)F)C(F)(F)F)c1cccnc1 | 10.6 | 93.0 | -1.0 | 53.0*[inhibitor] | 106.0 | 6.0 | 104.0
CCCCCCCCCCOC(=O)Cn1c(COc2ccc(Cl)cc2)[n+](C)c2ccccc21 | 6.2 | 349.0* | 101.0* | 115.0 | 204.0 | 54.0 | 108.0
Cc1ccc(S(=O)(=O)Nc2ccc3c(c2)c2c(n3S(=O)(=O)c3ccc(C)cc3)CCCC2=O)cc1 | 15.9 | 114.0 | 0.0 | 97.0 | / | / | /
SMILES | VLA-4 inh | MEKK2wt PB1 HTS | MEKK2 mut-MEK5 | MEKK3 PB1 HTS | MEKK2wt confirm | MEKK2mut confirm | MEKK3-MEK5 inh
Cn1ncc2c(NNC(=O)c3ccccc3Cl)ncnc21 | 12.8 | 100.0 | -1.0 | 129.0* | 100.0 | 2.0 | 104.0
COc1ccc(CNCCCSc2ncccn2)c(OC)c1 | 8.6 | 128.0 | 22.0 | 103.0 | / | / | /
Cc1ccc(-c2cc3ccccc3nc2N2CCOCC2)cc1 | 17.2 | 85.0 | -9.0 | 75.0*[inhibitor] | 106.0 | 3.0 | 109.0
Cc1ccc(Nc2nc(NCCO)c3ccccc3n2)cc1C | 6.8 | 160.0* | 14.0 | 108.0 | 142.0 | 33.0 | 104.0
CCCN(CC(=O)Nc1ccc(C(N)=O)cc1)CC(=O)Nc1ccc(Cl)cc1Cl | -3.5 | 106.0 | 1.0 | 134.0* | 101.0 | -3.0 | 101.0
Cc1ccc(OCC(=O)c2c[nH]c3ccccc23)c([N+](=O)[O-])n1 | -4.6 | 96.0 | 0.0 | 98.0 | / | / | /
O=C(C[n+]1ccc(C(=O)NCCCO)cc1)c1cccc(Br)c1 | 28.4 | 122.0 | 21.0 | 130.0* | 105.0 | 0.0 | 100.0
CC(Sc1nnc(-c2ccncc2)n1C)C(=O)NCC1CCCO1 (centres undefined) | 2.5 | / | / | / | / | / | /
CCn1c(O)c(C=NCc2ccccc2)sc1=S | -3.3 | 98.0 | -3.0 | 97.0 | / | / | /
COc1ccc(CNCC(O)(c2ccccc2)c2ccc(Cl)cc2)cc1 (centres undefined) | 11.5 | 122.0 | 6.0 | 105.0 | / | / | /
Cc1ccc(C)c(OCCC(=O)OC(C)C(=O)Nc2c(C)n(C)n(-c3ccccc3)c2=O)c1 (centres undefined) | 6.7 | / | / | / | / | / | /
COc1ccccc1C(CCNCc1ccccc1)c1ccc(OC(C)C)cc1 (centres undefined) | 8.8 | 158.0* | 24.0* | 110.0 | 148.0 | 30.0 | 108.0
CCOC(=O)c1ccc(N2CCCCC2)c(NS(=O)(=O)c2ccc(C)cc2)c1 | 1.0 | 86.0 | -8.0 | 96.0 | / | / | /
C=CC#CC[N+]1(CC#Cc2ccccc2)CCOCC1 | / | 99.0 | 11.0 | 51.0*[inhibitor] | 113.0 | 21.0 | 35.0*
CCOC(=O)C(=O)NN=C(c1ccccc1)c1ccccc1 | 6.5 | 95.0 | -15.0 | 91.0 | / | / | /
CCC(=O)c1cn(CC(=O)Nc2ccccc2)c2ccccc12 | 13.2 | 105.0 | 0.0 | 99.0 | / | / | /
COc1ccc(NC(=O)c2ccc(-c3nn(C)c(=O)c4ccccc34)cc2)cc1C(N)=O | -1.2 | 106.0 | 3.0 | 109.0 | / | / | /
O=C(O)[C@H](Cc1c[nH]c2ccccc12)Nc1ncccc1[N+](=O)[O-] | -13.3 | 99.0 | 2.0 | 97.0 | / | / | /
COc1cc(O)c(C(CCN2CCCC2)c2ccc(N(C)C)cc2)c(OC)c1 (centres undefined) | 23.8 | 153.0* | 8.0 | 119.0 | 129.0 | 37.0 | 106.0
COc1ccc(-n2c(=S)[nH]c3cc(C(=O)Nc4ccc(OC)c(OC)c4)ccc3c2=O)cc1 | -3.2 | 103.0 | -1.0 | 140.0* | 94.0 | -4.0 | 100.0
